Measurements reported in PubChem BioAssay (NCI).
This is part of a sample that, as a whole, favours compounds with a hit. Of some 83,000 tested, about 20% had one in any assay.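 Cells were grown in 96-well plates and exposed to the test compound at a single concentration for 48 hours; results are reported as percent growth, with values below 10 considered active.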 Values without a mark were called inactive. Calls of active or inactive are those of the source.

Test system: CAKI-1 renal
Assay: NCI-60 one-dose screen, 48 h (100 = growth as untreated, 0 = no growth, -100 = all killed)
Details: 10 µM unless noted

Row | SMILES | growth
1 | CC(C)=CCC[C@](C)(O)[C@H]1CC[C@]2(C)[C@@H]1CC[C@@H]1[C@@]3(C)CC[C@H](N)C(C)(C)[C@@H]3CC[C@]12C | 67.8%
2 | Cc1cc2nc(C(Cl)Cl)nc(-c3ccc(S(=O)(=O)N(C)C)cc3)n2n1 | 45%
3 | CCCCCCNC(=O)Oc1ccc(/C(=C(/C)c2ccc(OC)cc2)c2ccc(OCCN3CCCCCC3)cc2)cc1 | 17.3%
4 | Cc1nc(/N=C(N)/N=C(\N)c2cccc(Br)c2)sc1C | 48.6%
5 | O=c1nc(Nc2ccc([N+](=O)[O-])cc2O)sc2ccccc12 | 33%
6 | C#CCOc1ccc(-c2csc(NC(=O)C=C)n2)cc1NS(=O)(=O)c1cccc2c(N(C)C)cccc12 | 36.2%
7 | COc1ccc(C2CC(c3cccc(OCCCCOc4cccc(C5=NOC(c6ccc(OC)cc6)C5)c4)c3)=NO2)cc1 (stereo not given) | 89%
8 | Cc1ccc(OCc2occc2C(=O)N2CCOCC2)cc1 | 93.7%
9 | O=S(=O)(NCCCNc1nccc(-c2[nH]c(-c3ccccc3)nc2-c2ccc(F)c(O)c2)n1)c1cccc2ccccc12 | 77.2%
10 | CCc1cc(OC(=O)N2CCC(N3CCCCC3)CC2)ccc1Nc1cc(-c2ccc(-n3cccn3)cc2)[nH]n1 | 48.4%
11 | O=C(COc1ccc(/C=C2\C(=O)Nc3ccc(F)cc32)cc1)Nc1ccccc1 | 82.4%
12 | CC1=C(C)C(=O)C(Nc2cccc(C(=O)OC(C)(C)C)c2)=CC1=O | 71.5%
13 | Cn1cc(-c2nnc(N)nc2-c2c[nH]c3ccc(F)cc23)c2cc(Br)ccc21 | 28%
14 | Cn1c(SCC(=O)c2ccc(F)cc2)nc2ccccc2c1=O | 87.7%
15 | CN1CCN(c2ccc(Nc3nc(NCCCNS(=O)(=O)c4cccc5ccccc45)c4sccc4n3)cc2)CC1 | -52.7% (active)
16 | CCCCCC[n+]1ccc(SCC(=O)n2ccc3ccccc32)c2ccccc21 | 78.4%
17 | COc1ccc(-c2cc(-c3ccc(N(C)C)cc3)n3c(n2)nc2ccccc23)cc1 | 61.2%
18 | CC(=O)N(O)CCCCCNC(=O)CCC(=O)N(O)CCCCCNC(=O)CCC(=O)N(O)CCCCCN(CCCCCCCCCC[P+](c1ccccc1)(c1ccccc1)c1ccccc1)CCCCCCCCCC[P+](c1ccccc1)(c1ccccc1)c1ccccc1 | 29.3%
19 | CC1=C(C)C(=O)C(Nc2ccc3c(c2)OCCO3)=C(Br)C1=O | 102%
20 | COc1ccc2c(c1)C=CC1(O2)Oc2ccc(OC)cc2C=C1C (stereo not given) | 30.3%

Row | SMILES | growth
21 | C/C(=C(\c1ccc(O)cc1)c1ccc(OCCN2CCCCCC2)cc1)c1ccc(Cl)cc1 | -97.3% (active)
22 | Brc1cccc(-c2cc(-c3ccc4c(c3)OC=CO4)[nH]n2)c1 | 29.9%
23 | COc1ccc(C(C)=C(c2ccc(OCCN(C)C)cc2)c2ccc(OCCN(C)C)cc2)cc1 | -69.1% (active)
24 | NS(=O)(=O)c1ccc(Nc2nc(N/N=C/c3ccc4c(c3)OCO4)nc(Nc3ccccc3)n2)cc1 | 45.4%
25 | COc1ccc(C2c3[nH]c4ccc(Cl)cc4c3CCN2c2oc(CO)nc2C#N)cc1 (stereo not given) | 36.5%
26 | CCc1cc2c(cc1Cl)nc1c(=O)[nH]c(=O)nc-1n2CCOCC(C)C | 67.7%
27 | COc1ccc(-c2c3c(cn2Cc2cccc(OC)c2)-c2oncc2CCC3)cc1 | 76.1%
28 | COc1ccc(/C(=N\NC(N)=S)c2ccc(Cl)cc2)cc1OC | 31.2%
29 | O=C(CSc1nnc(-c2ccc(Cl)cc2)n1-c1ccccc1)Nc1ccccc1Cl | 74.6%
30 | COc1ccc(-c2c(C(N)=O)c(N)n(Cc3nc4ccccc4[nH]3)c(=O)c2C#N)c(OC)c1 | 78.9%
31 | COc1ccc(-c2cnc(NC(=O)CCCCCCNC(=O)C(O)(O)C(F)(F)F)s2)cc1 | -39.9% (active)
32 | C#C[C@]1(O)CC[C@H]2[C@@H]3CC=C4c5sc(Nc6cc(C)cc(C)c6)nc5CC[C@]4(C)[C@H]3CC[C@@]21C | 11%
33 | COC(=O)CNC(=O)c1cccc(-c2cc(=O)c3c(OC)c(OC)c(OC)cc3o2)c1 | 102%
34 | CCC1=Cc2c(OC)cccc2OC12C=Cc1c(OC)cccc1O2 (stereo not given) | 28.4%
35 | Cc1ccc2c(n1)C(=O)C(Cl)=C(Nc1ccc(C#N)cc1)C2=O | 76.5%
36 | Cn1ncc2c(C(=O)c3ccc(F)cc3)nc(C(C)(C)C)nc21 | 89.5%
37 | CN1c2ccccc2Sc2cc(/C=N/Nc3ccnc4cc(Cl)ccc34)ccc21 | 103%
38 | COCCOc1ccc2ncc(C#Cc3cncc(C(=O)Nc4ccc(CN5CCN(C)CC5)c(C(F)(F)F)c4)c3)n2n1 | 1.32% (active)
39 | O=C(CCCCCCNC(=O)C(O)(O)C(F)(F)F)Nc1ncc(-c2ccccc2)s1 | -40.4% (active)
40 | CCCCN1C(=O)/C(=c2\sc3n(c2=O)C2C(NN=3)N(CC)C(=O)N2CC)c2cc(C)ccc21 (stereo not given) | 58.1%
